Records with an inconclusive call do not appear. A call without a number means that no potency is given here. Activity calls are given as the source filed them. Calls come from the whole dose curve; as a rule, active = well fitted inhibition curve with a large enough effect; inconclusive = small, poorly fitted or top-dose-only effect; inactive = flat fitted curve, though single readings scatter.
What follows are compounds tested against Calcium and integrin-binding protein 1 (Homo sapiens) (UniProt Q99828) (assay: Primary qHTS for Identification of Calcium Integrin Binding Protein 1 (CIB1) Competitor (AID 1508620;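 note: GST tagged CIB1 binding a fluorescein labelled alphaIIb integrin peptide tracer; top concentration of the series differs between compounds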)). Conditions: CIB1-GST / FITC-alphaIIb peptide fluorescence polarization; series mostly up to 114 µM.
Summary of the method: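 CIB1-GST (1 uM final) and compound incubated 15 min at room temperature before adding FITC-alphaIIb peptide tracer (100 nM final). Competition for binding read by fluorescence polarization (ex 480, em 540) after another 15 min at room temperature.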

Chain of Calcium and integrin-binding protein 1 (Homo sapiens) (Q99828 whole entry, looked up): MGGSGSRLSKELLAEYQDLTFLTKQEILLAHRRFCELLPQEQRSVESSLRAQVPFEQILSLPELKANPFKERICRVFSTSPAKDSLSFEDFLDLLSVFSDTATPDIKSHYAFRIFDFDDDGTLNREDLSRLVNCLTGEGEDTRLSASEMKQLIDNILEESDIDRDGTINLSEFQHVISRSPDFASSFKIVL

Row | SMILES | Potency
1 | N#Cc1c(-c2ccccc2C(F)(F)F)nc2ccccc2c1NCc1ccc(-c2ccnc(C(F)(F)F)c2)cc1 | inactive
2 | Cc1cc(C)nc(NC(=S)N2CCN(c3cc(C#N)cc(C#N)c3)CC2)c1 | inactive
3 | FC(F)(F)c1ccccc1-c1nc(NCc2ccc(-c3cccc(Cl)c3)cc2)c2ccccc2n1 | inactive
4 | O=C(O)c1ccc(-c2noc(-c3cccc(Cl)c3)n2)cc1 | inactive
5 | COC(=O)c1ccc(O)c2ncc(NC3CCNCC3)cc12 | inactive
6 | Nc1ccc2c(=O)n3nc(Nc4ccc5c(c4)CCC5)sc3nc2c1 | inactive
7 | COc1cccc(CNc2ccc(S(=O)(=O)Nc3cc(C)on3)cc2)c1O | inactive
8 | O=C(Nc1cccc([S+](=O)([O-])Nc2ccccc2F)c1)c1ccccc1 | inactive
9 | O=C1Cc2cc(S(=O)(=O)N3CCN(c4ccc(O)cc4)CC3)ccc2N1 | inactive
10 | Cc1ccc(Cl)cc1NS(=O)(=O)c1cc2c(cc1F)NC(=O)CC2 | inactive
11 | Cc1cc(C)nc(NC(=S)N2CCN(c3ncccn3)CC2)c1 | inactive
12 | CN1CCN(c2nnc(NC(=O)Nc3ccc(Cl)c(Cl)c3)s2)CC1 | inactive
13 | CC(C)(C)OC(=O)N1CCN(c2ccc(OCc3ccc(-c4ccc(C#N)cc4)o3)cc2)CC1 | inactive
14 | Cn1c2cc(Br)sc2c2cnn(Cc3c(F)cccc3Cl)c(=O)c21 | inactive
15 | Cc1csc(CNc2ncnc3ccc(-c4ccc5c(ccn5C)c4)cc23)c1 | inactive
16 | O=[S+]([O-])(Nc1ccc(N2CCNCC2)cc1)c1ccc(NCc2ccc(Cl)cc2O)cc1 | inactive
17 | Cc1ccnc(NC(=S)N2CCN(c3cccc([N+](=O)[O-])c3)CC2)c1 | inactive
18 | O=C(Nc1ccc(O)c2ncccc12)c1ccccc1F | inactive
19 | CCCCCCNC(=O)Nc1nnc(-c2ccncc2)s1 | inactive
20 | CC(C)(C)OC(=O)N1CCN(c2ccc(NCc3ccc(-c4cc(C(F)(F)F)cc(C(F)(F)F)c4)o3)cc2)CC1 | inactive
21 | Cc1ccc(OCCn2c(CCNC(=O)c3c(F)cccc3F)nc3ccccc32)cc1 | inactive
22 | CCOc1ccccc1-c1nnc2n1N=C(c1cc(OC)cc(OC)c1)CS2 | inactive

Reference: PubChem BioAssay (NCATS)
